Consider 40 sequences from the supplement of paper PMC6555819.

The test concerns VDR:RXRa (NR concentration 270 nM, RXRa partner concentration 90 nM). The experiment in a line: PBM binding z-score (relative to random genomic background probes); higher = stronger binding; sequences stand for … in GC…GCGATTGACAGCGTAGAATGAAGG
As to the method: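 Protein-binding microarray (Agilent 4x180K custom design, double-stranded 60-nt probes: 5' GC cap, 34-nt variable region, 24-nt constant primer region; full probe sequence given). Purified or IVT nuclear receptor:RXRα heterodimers (3:1 NR:RXRα, mostly 270:90 nM) or homodimers were incubated for 1 h in PBS with 2% milk and no ligand, then detected with Alexa488 antibodies. Fluorescence from o1-orientation probes (~5 replicates averaged) was converted to z-scores against 500 random hg19 background probes. Variable regions are seed direct-repeat (DR0–DR5) sites, all their single-nucleotide variants and half-site ablations.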
Consider AATACAGGTTCATCGTAGGCCAGAGTACGCACAG, for which the PBM binding z-score is 4.6.

Sequence ACAGACAGGTGATAAAGGTAACTCAGGCTATCAT had a PBM binding z-score of 0.455.

ACAGACAGGTGAGTGAAGGGAACTCAGCTGGACG displayed a PBM binding z-score of -0.408.

For the sequence AATACAGGGCCATCGTAGGCCAGAGTACGCACAG, the PBM binding z-score is -0.126.

Take AGTCCAAGTTCAGGACGAGGTAACGTAAAGCACG: the PBM binding z-score came out at 2.51.

In the case of CCGAGTAGGTTATGGGGCAATCAGGCAACGGTGA, the PBM binding z-score came to 0.00491.

For the sequence CCTGCTAGGCCATGGTCAGCTAATCTACAGTATG, the PBM binding z-score was -0.543.

Sequence ACTATTAGTTGAGACGAGGGCAACGGATAGGTTG came in with a PBM binding z-score of 0.66.

For the sequence TGAATGAGGTTATTAGATCAGGGAACGTTGCAAA, the PBM binding z-score is 0.99.

Sequence TAGCCTAGGTCCTTGGGCCAGTATAGTACGCATC showed a PBM binding z-score of -0.897.

Sequence AGAATGAGGTTATTAAGATAAGGGAATTGCGGTC displayed a PBM binding z-score of 1.3.

Sequence CCTCGGAGGACAACAGGAGGTCAGAGGTGCCAGA showed a PBM binding z-score of 2.28.

Take TTACCAAGGTGAAAGGTCGTTTATGCACGCCTTG: the PBM binding z-score worked out at 3.32.

Turning to TCTTGTAGATCAGCAGTTTAAGAAAGCTGGCCAA, the PBM binding z-score is -0.0839.

CGTCAAAGTTCAAGGTAACTTAACAGAAAGCAGC registered a PBM binding z-score of 3.73.

Take CCTCGGAGGACAGCAGGAGGTCAGAGCTGCCAGA: the PBM binding z-score was found to be 1.09.

As for CGAACGAGGGCATAAGTTGATAGCAAATGCCGAT, the PBM binding z-score was 0.652.

Turning to CGAACTATGTCATCCAGGACAGTGAATACATTGA, the PBM binding z-score stood at 1.05.

On to ACAGACAGGTGAGTGAGGGTAACTCAGCTGGACG, for which the PBM binding z-score came to 2.

As for CGTACAAGGTCAGCAGGTCAGTGAAAGCGACGTG, the PBM binding z-score is 4.16.

For the sequence ATCGATAGGTCGAGGTGAGTATAGAGAAAGGGAA, the PBM binding z-score is 0.414.

In the case of CCTTTCGGGTCACTGACAGGTTATAGCATTTGGA, the PBM binding z-score was 3.86.

The sequence GGAACGAGGGCAAAGTTGGTAGCATCTGTCGACG returned a PBM binding z-score of 1.14.

CCTTACGGGTCACTGAGAGGTTATAGCATTTGGA yielded a PBM binding z-score of 4.55.

On to GGAACGATGGCAAGTTGATAGCAGAGTTTGATGG, for which the PBM binding z-score is -0.469.

Sequence CTCGAAAGGTCGTGCTCATGTGAGTATACCAAAC displayed a PBM binding z-score of 3.36.

In turn, ATCGAAAGGTCGACTAGGTGAGTATACACCGTTT gave a PBM binding z-score of 3.25.

Regarding GCTGCTCGGTCAGGTTGGTCAGCTAACGGGTACG, the PBM binding z-score is -0.457.

Regarding ATATGTAGGTTAAATCCGGGTCATTCAGGCTATG, the PBM binding z-score stood at 4.63.

Turning to CCTAGTTGGTCAGGAGGTCACACACCGGATATGA, the PBM binding z-score came out at 4.06.

TCTTATAGATCAAGCAGGTTAAGAAAGCCTGAGT returned a PBM binding z-score of 0.894.

CCCGCTAGGTCAATGGTCAGCTAAAGCAGCTCGC came in with a PBM binding z-score of 1.02.

Turning to TCGAGTAGGTCAGTCGGGGCATTCAGCCAACATA, the PBM binding z-score amounted to 5.3.

The sequence CCGACTGGGGCAAAGGTTACAATACTCAGTACGA returned a PBM binding z-score of 1.71.

As to GCTAGCAGGCCATTTGGGTCACTCACTGACGGGC, the PBM binding z-score is 0.766.

In turn, CGTCCAAGGTCAAAGGTCAGTGCAGAGATGACGG returned a PBM binding z-score of 6.57.

In turn, ATCGAAAGGTCGTGAGATGAGTATACAGAAAGGC came in with a PBM binding z-score of 3.09.

In turn, CCTACTGGGCCAAAAAGGTCCTTGATGCCGATAA gave a PBM binding z-score of -0.189.

In turn, TCGAGTTGGTTAGGGGCATTCAGAATGGCGTCGA had a PBM binding z-score of 1.84.

ACTTACGGGTCAACGTGGTTATAGCACGCGTATA yielded a PBM binding z-score of 4.96.
